Experimental data: PubChem BioAssay
The other results are listed elsewhere or left out. Values without a mark were called inactive. Activity calls are given as the source filed them.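 Rule for the calls: active = inhibition reaching about 45% at 4 µM in either replicate (limit read from the data); inactive = the rest.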

Experiment: PMA/ionomycin-induced NF-kB reporter inhibitors, Jurkat retest, confirmation, T-cell NF-kB inhibitor project, cell-based, luminescence, single concentration (AID 435020);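 note: plate controls were PMA/ionomycin stimulated DMSO wells for no effect and unstimulated DMSO wells for full effect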
Settings: Jurkat NF-kB luciferase, 16 h, at 4 µM, stronger effect = higher value

| SMILES | inhibition |
| --- | --- |
| Cn1c(-c2ccc(F)cc2)cc2onc(-c3ccccc3Cl)c2c1=O | -96.3% |
| CCOC(=O)c1ccc(NC(=O)Cn2cnc3cc(C)c(C)cc32)cc1 | 66.2% (active) |
| Cc1ccc(O)c(NC(=O)COc2cc(C)ccc2C)c1 | 0.55% |
| Cn1nccc1C(=O)NC1CCCc2c1cnn2-c1ccc(F)cc1F (stereo not given) | 76.3% (active) |
| CCOc1cc(C(=O)N2CCc3cc(OC)c(OC)cc3C2)ccc1OC(F)F | 57.9% (active) |
| Cc1ccc(SCCSc2ncccn2)cc1 | -64.3% |
| COc1ccc(-n2ncc3c(N4CCc5ccccc54)ncnc32)cc1 | -93.4% |
| O=C(CSC(=S)N1CCCCC1)c1c(F)cccc1F | -113% |
| Cc1ccc2nc(-c3ccncc3)cc(C(=O)Nc3ccc(OC(F)F)cc3)c2c1 | 28.2% |
| O=C(NCC#CCSc1nnc(-c2cccc3ccccc23)o1)c1cccs1 | 62.8% (active) |
| Cc1ccc2nc(-c3ccc(NC(=O)CN(C)S(=O)(=O)c4ccccc4)cc3)sc2c1 | -82.4% |
| CC(C)CC(=O)N/C(N)=N/c1nc2ccccc2s1 | -131% |
| COc1ccccc1C1C2=C(COC2=O)Nc2cc3c(cc21)OCO3 (stereo not given) | 23.4% |
| COc1cc(SC)ccc1C(=O)NCCOc1ccccc1Cl | -81.7% |
| CCCOC(=O)c1[nH]c2c(c1C)C(=O)CC(c1cccs1)C2 (stereo not given) | 52.4% (active) |
| CCCOc1ccccc1C1CC(=O)Nc2cc3c(cc21)OCO3 (stereo not given) | 62% (active) |
| CC(=O)Nc1ccc(Nc2c3ccccc3nc3ccccc23)cc1 | 26.9% |
| COc1ccc(NC(=O)/C(Cl)=C(/Cl)S(=O)Cc2ccc(C)cc2)cn1 (stereo not given) | 100% (active) |
| COc1ccc(CNS(=O)(=O)c2cc(-c3cc(C)no3)ccc2C(C)C)cc1 | 41.9% |
| CCN(CC)c1ccc(/C=N/NC(=O)c2cnccn2)c(O)c1 | -7.5% |

| SMILES | inhibition |
| --- | --- |
| CCCC(=O)Nc1nc2ccc(NC(=O)c3c(F)c(F)c(OC)c(F)c3F)cc2s1 | 40.9% (active) |
| O=C(Nc1ccc2c(c1)OCCO2)C1CCCN(c2ncccn2)C1 (stereo not given) | -110% |
| Cc1cccc(-n2c(C)cc(/C=N\NC(=O)c3cccs3)c2C)c1 | 6.7% |
| C=CCn1c(SCc2c(C)noc2C)nc2sc3c(c2c1=O)CCC(C)C3 (stereo not given) | 27.9% |
| Cc1cc(N)n2nc(-c3ccc(C(C)(C)C)cc3)cc2n1 | -164% |
| Cc1cccc(N(C)C(=O)c2cc3c(=O)[nH]c4ccc(C)cc4c3s2)c1 | 16.9% |
| COc1ccc(CC(=O)Nc2nc(-c3ccc(F)c(F)c3)cs2)cc1OC | 58.5% (active) |
| N=c1c2c(-c3ccccc3)c(-c3ccccc3)n(Cc3ccccc3)c2ncn1CCCO | 24.1% |
| Cc1ccc(N2CCN(c3ccc([N+](=O)[O-])cn3)CC2)c(C)c1 | 15.2% |
| CC(C)c1ccc(NC(=O)NC2CCCCC2)cc1 | -175% |
| CC(=O)c1ccc(Oc2cc(C)nc(-n3nc(C)cc3C)n2)cc1 | 58.9% (active) |
| Cc1cccc(NS(=O)(=O)c2ccc(-c3cnc(C4CC4)o3)cc2)c1 | 53.5% (active) |
| c1cnc(N2CCN(c3ccc4ccccc4n3)CC2)nc1 | -107% |
| C/C(=N\NC(=O)c1ccccc1F)c1ccccn1 | 4.3% |
| COc1cc2c(cc1OC)CN(C(=O)c1cc(=O)c3ccccc3o1)CC2 | 21.4% |
| Cc1nnc(N/N=C/c2ccccn2)[nH]c1=O | 63.8% (active) |
| CCOc1cccc(/C=C/c2ccc3ccccc3n2)c1OC(C)=O | -131% |
| COc1ccccc1NC1=NC(c2ccc(Cl)cc2)N=C(N)N1 (stereo not given) | 18.7% |
| Oc1cccc(/C=N/Nc2ccc(Cl)nn2)c1O | 0.85% |
| CCOc1ccc2[nH]c3nc(SCC(=O)NC4CCCC4)nnc3c2c1 | 14.2% |
